From PubChem BioAssay (EPA / NIEHS)
Activity calls are given as the source filed them. The calls were made as follows: active = hit-call score of the fitted dose curve at least 0.9, where 1 is the maximum; inactive = score below 0.9.

Legend:
Conditions in all cases: mRNA level, 48 h; actives raise or lower the signal
[1] = read-out: Lipase C (LIPC), LIPC (gene 3990); test: LTEA_HepaRG_LIPC: Life Technologies and Expression Analysis (LTEA) Assay for Lipase C (LIPC) using HepaRG (AID 2283514)
Method in brief: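 LIPC expression was quantified by qRT-PCR against three housekeeping genes (ACTB, GAPDH, POLR2A). Differentiated human HepaRG cells received eight half-log doses (top 100 uM, 0.5% DMSO) in duplicate for 48 h; fitting bidirectional relative to DMSO.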

[2] = read-out: Lipoprotein lipase (LPL), LPL (gene 4023); test: LTEA_HepaRG_LPL: Life Technologies and Expression Analysis (LTEA) Assay for Lipoprotein lipase (LPL) using HepaRG (AID 2283515)
Method in brief: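 LPL transcript levels quantified by TaqMan qRT-PCR against three housekeeping genes after 48 h chemical treatment of HepaRG cells. Eight-point half-log series from 100 uM in 0.5% DMSO, tested in duplicate; bidirectional fitting versus vehicle.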

[3] = read-out: MicroRNA 122 (MIR122), gene 406906; test: LTEA_HepaRG_MIR122: Life Technologies and Expression Analysis (LTEA) Assay for MicroRNA 122 (MIR122) using HepaRG (AID 2283516); also: the transcript read is the microRNA miR-122
Method in brief: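 qRT-PCR read-out (TaqMan, Fluidigm array), normalized to three housekeeping genes; HepaRG cells dosed 48 h at 8 concentrations up to 100 uM in 0.5% DMSO, duplicate; gain or loss fitted against DMSO baseline.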

[4] = read-out: matrix metalloproteinase-10 (MMP10), MMP10 (gene 4319); test: LTEA_HepaRG_MMP10: Life Technologies and Expression Analysis (LTEA) Assay for matrix metalloproteinase-10 (MMP10) using HepaRG (AID 2283517)
Method in brief: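 Expression measured by TaqMan qRT-PCR with ACTB/GAPDH/POLR2A normalisation after 48 h chemical exposure of HepaRG cells. Eight half-log concentrations, top 100 uM, 0.5% DMSO vehicle, duplicates; gain or loss fitted against vehicle.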

[5] = read-out: matrix metalloproteinase-3 (MMP3), MMP3 (gene 4314); test: LTEA_HepaRG_MMP3: Life Technologies and Expression Analysis (LTEA) Assay for matrix metalloproteinase-3 (MMP3) using HepaRG (AID 2283519)
Method in brief: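 Fluidigm-based TaqMan qRT-PCR, normalized to ACTB, GAPDH and POLR2A and fitted bidirectionally versus 0.5% DMSO, measured transcript levels. Treatment: duplicate 48 h exposures of HepaRG cells, ~100,000/well, to eight half-log concentrations topping at 100 uM.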

[6] = read-out: Paternally Expressed 10 (PEG10), PEG10 (gene 23089); test: LTEA_HepaRG_PEG10: Life Technologies and Expression Analysis (LTEA) Assay for Paternally Expressed 10 (PEG10) using HepaRG (AID 2283520);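 as to AC50: PEG10 transcript by qRT-PCR normalised to ACTB GAPDH and POLR2A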
Method in brief: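 qRT-PCR read-out: PEG10 mRNA normalised to three housekeeping genes, fitted bidirectionally against 0.5% DMSO vehicle. HepaRG cells received test chemicals for 48 h in serum-free induction medium, 8 points, top 100 uM, half-log steps.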

[7] = read-out: Protein phosphatase 2A (PPP2R4), PTPA (gene 5524); test: LTEA_HepaRG_PPP2R4: Life Technologies and Expression Analysis (LTEA) Assay for Protein phosphatase 2A (PPP2R4) using HepaRG (AID 2283522)
Method in brief: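 HepaRG, 48 h exposure, 8-pt half-log series from 100 uM, 0.5% DMSO vehicle, duplicates. Readout: PPP2R4 mRNA, Fluidigm qRT-PCR, housekeeping-normalized. Bidirectional curve fit vs DMSO baseline.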

[8] = read-out: Phosphatase and tensin (PTEN), PTEN (gene 5728); test: LTEA_HepaRG_PTEN: Life Technologies and Expression Analysis (LTEA) Assay for Phosphatase and tensin (PTEN) using HepaRG (AID 2283523)
Method in brief: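 Read-out: TaqMan qRT-PCR of PTEN transcript, normalized to three housekeeping genes, fitted in both directions against 0.5% DMSO. Differentiated human HepaRG cultures received chemicals for 48 h, eight-point half-log series topping at 100 uM.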

[9] = read-out: solute carrier (SLC22A1), SLC22A1 (gene 6580); test: LTEA_HepaRG_SLC22A1: Life Technologies and Expression Analysis (LTEA) Assay for solute carrier (SLC22A1) using HepaRG (AID 2283524);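 as to AC50: differentiated human HepaRG liver cells in serum-free induction medium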
Method in brief: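 Transcript level of SLC22A1 quantified by qRT-PCR (normalized to three housekeeping genes) after 48 h chemical exposure of HepaRG cells, eight concentrations up to 100 µM, half-log steps, 0.5% DMSO vehicle. Gain or loss relative to DMSO fitted bidirectionally.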

[10] = read-out: Pyruvate Dehydrogenase Kinase 4 (PDK4), PDK4 (gene 5166); test: LTEA_HepaRG_PDK4: Life Technologies and Expression Analysis (LTEA) Assay for Pyruvate Dehydrogenase Kinase 4 (PDK4) using HepaRG (AID 2283525)
Method in brief: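 Readout is qRT-PCR of PDK4 transcript, normalized to three housekeeping genes, with bidirectional fitting against 0.5% DMSO vehicle. Differentiated HepaRG cells were treated 48 h in serum-free induction medium, duplicate wells, eight-point half-log series topping at 100 uM.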

[11] = read-out: NAD(P)H dehydrogenase [quinone] 1 (NQO1), NQO1 (gene 1728); test: LTEA_HepaRG_NQO1: Life Technologies and Expression Analysis (LTEA) Assay for NAD(P)H dehydrogenase [quinone] 1 (NQO1) using HepaRG (AID 2283526)
Method in brief: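 qRT-PCR read-out (Fluidigm TaqMan), normalized to three housekeeping genes, after 48 h chemical exposure of HepaRG cells. Concentrations: eight points, top 100 uM, half-log steps, 0.5% DMSO vehicle. Gain or loss of signal fitted relative to DMSO.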

[12] = read-out: Nuclear factor erythroid 2-related factor 2 (Homo sapiens) (UniProt Q16236); test: LTEA_HepaRG_NFE2L2: Life Technologies and Expression Analysis (LTEA) Assay for Nuclear factor erythroid 2-related factor 2 (NFE2L2) Transcription Factor using HepaRG (AID 2283527)
Method in brief: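 NFE2L2 transcript level was read by qRT-PCR (housekeeping ACTB/GAPDH/POLR2A normalisation) after 48 h chemical treatment of HepaRG in serum-free induction medium. Duplicate 8-point half-log curves, top 100 uM, 0.5% DMSO vehicle; up- or down-regulation fitted against vehicle.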

[13] = read-out: succinate dehydrogenase complex iron sulfur subunit B (SDHB), SDHB (gene 6390); test: LTEA_HepaRG_SDHB: Life Technologies and Expression Analysis (LTEA) Assay for succinate dehydrogenase complex iron sulfur subunit B (SDHB) using HepaRG (AID 2283528)
Method in brief: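 HepaRG cells (~100,000/well, plated 48 h) exposed in duplicate for 48 h in serum-free induction medium to 8-point half-log series from 100 uM in 0.5% DMSO; mRNA by qRT-PCR normalised to ACTB, GAPDH, POLR2A; bidirectional fit versus DMSO.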

[14] = read-out: Signal transducer and activator of transcription 3 (Homo sapiens) (UniProt P40763); test: LTEA_HepaRG_STAT3: Life Technologies and Expression Analysis (LTEA) Assay for Signal transducer and activator of transcription (STAT3) using HepaRG (AID 2283529)
Method in brief: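 STAT3 transcript quantified by qRT-PCR against three housekeeping genes (ACTB, GAPDH, POLR2A), fitted both directions relative to DMSO. HepaRG cultures exposed 48 h to eight half-log concentrations, top 100 uM, 0.5% DMSO, serum-free induction medium.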

[15] = read-out: solute carrier (SLCO1B1), SLCO1B1 (gene 10599); test: LTEA_HepaRG_SLCO1B1: Life Technologies and Expression Analysis (LTEA) Assay for solute carrier (SLCO1B1) using HepaRG (AID 2283530)
Method in brief: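 HepaRG, serum-free induction medium, 48 h dosing, 8-pt half-log from 100 uM, 0.5% DMSO vehicle, duplicates. Readout: SLCO1B1 mRNA, qRT-PCR, ACTB/GAPDH/POLR2A normalization; up or down fit vs DMSO.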

[16] = read-out: sulfotransferase 2A1 (SULT2A1), SULT2A1 (gene 6822); test: LTEA_HepaRG_SULT2A1: Life Technologies and Expression Analysis (LTEA) Assay for sulfotransferase 2A1 (SULT2A1) using HepaRG (AID 2283531)
Method in brief: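 Transcript levels of SULT2A1, quantified by qRT-PCR and normalized to three housekeeping genes, serve as the readout. Human HepaRG cultures receive test chemicals for 48 h at up to 100 uM in half-log steps, with 0.5% DMSO vehicle.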

[17] = read-out: Transforming Growth Factor (TGFA), TGFA (gene 7039); test: LTEA_HepaRG_TGFA: Life Technologies and Expression Analysis (LTEA) Assay for Transforming Growth Factor (TGFA) using HepaRG (AID 2283532)
Method in brief: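 TGFA transcript quantified by qRT-PCR (Fluidigm arrays) against three housekeeping genes, after 48 hours chemical treatment of HepaRG cells. Top concentration 100 uM with half-log dilutions, 8 points, duplicates, 0.5% DMSO.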

[18] = read-out: Transforming Growth Factor (TGFB1), TGFB1 (gene 7040); test: LTEA_HepaRG_TGFB1: Life Technologies and Expression Analysis (LTEA) Assay for Transforming Growth Factor (TGFB1) Transporter using HepaRG (AID 2283533)
Method in brief: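 HepaRG, 48 h post-plating, switched to serum-free induction medium; chemicals 100 uM top, half-log, 8 pts, 0.5% DMSO, dup; 48 h exposure; RNA → Fluidigm TaqMan qRT-PCR; norm ACTB/GAPDH/POLR2A; bidirectional fit vs DMSO.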

Measured: AC50

Nuclear factor erythroid 2-related factor 2 (Homo sapiens), sequence (Q16236 whole entry, looked up): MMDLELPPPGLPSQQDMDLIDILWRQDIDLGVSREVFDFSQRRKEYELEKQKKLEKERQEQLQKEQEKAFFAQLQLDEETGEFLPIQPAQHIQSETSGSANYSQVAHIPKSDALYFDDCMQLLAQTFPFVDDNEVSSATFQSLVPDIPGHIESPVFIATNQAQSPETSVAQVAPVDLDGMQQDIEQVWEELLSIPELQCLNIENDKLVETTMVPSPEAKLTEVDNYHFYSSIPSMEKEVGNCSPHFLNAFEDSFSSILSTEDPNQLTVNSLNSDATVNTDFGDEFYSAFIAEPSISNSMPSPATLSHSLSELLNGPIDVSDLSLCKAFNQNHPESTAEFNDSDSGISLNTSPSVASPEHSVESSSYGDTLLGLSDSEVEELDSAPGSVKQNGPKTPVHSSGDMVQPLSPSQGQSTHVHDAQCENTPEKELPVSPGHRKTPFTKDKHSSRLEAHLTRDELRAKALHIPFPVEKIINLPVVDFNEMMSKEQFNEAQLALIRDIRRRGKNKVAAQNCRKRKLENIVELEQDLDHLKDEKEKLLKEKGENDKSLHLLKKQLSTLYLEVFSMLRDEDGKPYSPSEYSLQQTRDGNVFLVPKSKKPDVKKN
Signal transducer and activator of transcription 3 (Homo sapiens), sequence (P40763 whole entry, looked up): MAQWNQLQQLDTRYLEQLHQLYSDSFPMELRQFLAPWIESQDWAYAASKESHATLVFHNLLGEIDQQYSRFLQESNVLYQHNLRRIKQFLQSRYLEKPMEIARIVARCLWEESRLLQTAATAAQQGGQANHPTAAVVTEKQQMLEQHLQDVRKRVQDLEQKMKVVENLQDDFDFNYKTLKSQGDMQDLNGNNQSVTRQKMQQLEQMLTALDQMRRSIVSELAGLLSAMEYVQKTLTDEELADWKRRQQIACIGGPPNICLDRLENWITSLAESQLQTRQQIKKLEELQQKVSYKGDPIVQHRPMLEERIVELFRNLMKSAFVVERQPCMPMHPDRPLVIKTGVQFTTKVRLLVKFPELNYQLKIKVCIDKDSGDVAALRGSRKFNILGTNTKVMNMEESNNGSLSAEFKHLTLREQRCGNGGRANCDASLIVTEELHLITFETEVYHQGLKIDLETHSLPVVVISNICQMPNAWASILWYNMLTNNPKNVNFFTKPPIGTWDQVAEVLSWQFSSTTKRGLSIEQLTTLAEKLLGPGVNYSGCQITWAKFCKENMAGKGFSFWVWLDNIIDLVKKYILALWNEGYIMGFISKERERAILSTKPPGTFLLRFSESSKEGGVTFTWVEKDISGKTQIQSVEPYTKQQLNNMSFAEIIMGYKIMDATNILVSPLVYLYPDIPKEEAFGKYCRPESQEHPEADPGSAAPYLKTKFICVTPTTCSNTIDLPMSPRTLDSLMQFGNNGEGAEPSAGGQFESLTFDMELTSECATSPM

CN(C)c1ccc(C(=C2C=CC(=[N+](C)C)C=C2)c2ccc(N(C)C)cc2)cc1
inactive: [17]
active: [1] 3.01 µM | [2] 36 µM | [3] 6.78 µM | [4] 8.54 µM | [5] 9.34 µM | [6] 6.63 µM | [7] 12.9 µM | [8] 26.1 µM | [9] 3.62 µM | [10] 32.4 µM | [11] 5 µM | [12] 12.7 µM | [13] 11.1 µM | [14] 39.3 µM | [15] 4.64 µM | [16] 3.54 µM

CN1C(=O)N(c2ccccc2Br)Cc2cnc(Nc3ccc4c(c3)OCC(CO)O4)nc21 (stereo not given)
inactive: [4] | [5] | [6] | [7] | [8] | [11] | [12] | [17]
active: [1] 71.8 µM | [2] 31.8 µM | [3] 63.2 µM | [9] 35.2 µM | [10] 50 µM | [13] 12.2 µM | [14] 50 µM | [15] 80.9 µM | [16] 81.1 µM

CO[C@H]1/C=C/O[C@@]2(C)Oc3c(C)c(O)c4c(O)c(c(/C=N/N5CCN(C)CC5)c(O)c4c3C2=O)NC(=O)/C(C)=C\C=C\[C@H](C)[C@H](O)[C@@H](C)[C@@H](O)[C@@H](C)[C@H](OC(C)=O)[C@@H]1C
active: [14] 7.81 µM
not listed: [6] | [7]
inactive: all other assays above
